Bioassay records: PubChem BioAssay, several laboratories
This is a sample that favours compounds with a hit; in the whole collection about 4.6% have one here.
FAS TE block: FAS thioesterase (human) inhibition. inhibition, % at 15 µM. recombinant FAS-TE, OMFH fluorogenic substrate, fluorescence endpoint. P49327. 360,000 tested, 0.67% active;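 active = compounds whose normalised, plate-corrected inhibition of enzyme fluorescence in the single-dose primary screen is 50% or more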;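 note: 0% = DMSO with enzyme and 100% = substrate without enzyme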
NR3A LBD binder: NR3A (human) ligand-binding domain modulation | Tm shift relative to glycine control, % at 25 µM | NR3A LBD differential scanning fluorimetry, Tm shift; 0% = protein alone, 100% = glycine-bound protein | 340,000 tested, 2.5% active;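 active = melting temperature shift of at least 10% of the positive control shift, at one fixed dose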
ADAM10 inh: ADAM10 inhibition, QFRET primary screen; recombinant ADAM10, EDANS/DABCYL FRET peptide cleavage, 3 h; inhibition, % at 7 µM; 370,000 tested, 0.62% active;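 active = inhibition above a per-campaign cutoff equal to the mean of compounds falling between control-based bounds plus 3 SD, cut at about 20% in these data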;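 note: 0% = DMSO wells while the 100% control is not disclosed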
KLK7 zymogen act: activators of human kallikrein-7 zymogen. P49862. purified proKLK7, EDANS-DABCYL substrate fluorescence; 100% is mature enzyme control, 0% vehicle. activation, % at 7 µM. 370,000 tested, 0.9% active. AID 652039;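 active = activation above the mean of all tested compounds plus 3 SD, computed per campaign excluding outliers beyond control limits, cut at about 13% in these data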
ADAM17 inh: inhibitors of human ADAM17 | inhibition, % at 6.95 µM | 370,000 tested, 0.83% active | recombinant ADAM17, EDANS/DABCYL FRET peptide cleavage | P78536 | AID 720648;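 active = inhibition above the mean of compounds lying between control limits plus 3 SD, set per campaign, cut at about 8.5% in these data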;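 note: 0% = DMSO-only wells as the low control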
ADAM10 confirm: confirmation of inhibitors of human ADAM10; shares compounds with ADAM10 inh; ADAM10 QFRET peptide cleavage, EDANS fluorescence; inhibition, % at 6.95 µM; 2,100 tested, 1% active; AID 743208;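 active = inhibition above about 20% chosen separately for each screening run, limit read from the data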;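 note: 0% = DMSO wells and 100% = marimastat wells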
ADAM17 counter: inhibits human ADAM17 in ADAM10 exosite counter-screen; shares compounds with ADAM10 inh; ADAM17 QFRET peptide cleavage, EDANS fluorescence; inhibition, % at 6.95 µM; 2,100 tested, 0.5% active;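 active = mean triplicate inhibition above the solvent-only control wells' mean plus 3 SD, cut at about 12% in these data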;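 note: 0% = DMSO wells and 100% = marimastat wells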
* marks the source's active call; other numbers are inactive results; i = inactive; / = no result given.

SMILES | FAS TE block | NR3A LBD binder | ADAM10 inh | KLK7 zymogen act | ADAM17 inh | ADAM10 confirm | ADAM17 counter
COc1ccc([C@@H]2[C@@H]3C(=O)N(C(C)(C)C)C(=O)[C@@H]3[C@]3(Cc4ccccc4)C(=O)N(c4ccc(OC)cc4)C(=O)N23)cc1 | 12.3 | -2.1 | 23.4* | 0.0 | 1.6 | 0.8 | 0.3
O=C(C1CCCN1S(=O)(=O)c1cccs1)N1CCc2ccccc2C1 (stereo not given) | / | / | -15.2 | -1.0 | -2.5 | / | /
CC1(Cc2ccc(Cl)c(Cl)c2)C(=O)Nc2ccc(S(=O)(=O)NC3CCCCC3)cc21 (stereo not given) | 39.5 | / | 20.2* | 0.6 | 7.7 | 12.9 | 3.4
Cc1ccnc(NS(=O)(=O)c2cccc3nsnc23)c1 | -2.8 | 1.2 | 20.4* | -0.1 | -0.5 | 1.6 | 1.4
O=C(NCc1ccccc1)OCCCN1C(=O)CCC12CCCCC2 | / | / | 0.3 | 0.1 | -1.7 | / | /
CCCCNC(=O)CSc1nc(CCC)nc2ccccc12 | -1.1 | -17.1 | -2.4 | 0.2 | -2.5 | / | /
COc1ccc(CN2C[C@]3(C=C(C)Cn4c(=O)n(-c5ccccc5)c(=O)n43)N(C(=O)OCc3ccccc3)C2=NC(=O)c2ccccc2)c(OC)c1 | / | / | 8.0 | 0.5 | 2.1 | / | /
O=S1(=O)c2c(F)cccc2OC(COc2ccccc2)CN1CCc1ccc(F)cc1 (stereo not given) | 27.7 | -6.5 | 9.3 | 0.1 | 3.0 | / | /
CCO[C@H]1OC(C(=O)NCc2ccccc2)=C[C@@H](c2ccc(C(F)(F)F)cc2)[C@@H]1CCCO | 26.4 | -14.9 | 21.6* | -0.2 | 2.1 | -1.0 | 0.0
Cc1cc(C)c(C)c(S(=O)(=O)Nc2ccc3cn[nH]c3c2)c1C | 1.4 | 2.8 | 99.0* | -0.8 | -6.3 | 1.5 | 0.8
O=c1c2ccccc2[nH]c(=S)n1CCCN1CCOCC1 | -3.2 | 1.8 | -1.8 | -0.2 | -3.6 | / | /
Nc1nnc(SCC(=O)Nc2ccc(S(=O)(=O)N3CCOCC3)cc2)s1 | -9.4 | -1.6 | / | / | / | / | /
CN(C)S(=O)(=O)c1cccc(C(=O)N/N=C\c2cccc(C#N)c2)c1 | / | / | -6.2 | 0.2 | -2.1 | / | /
CN1CCCCC(NC(=O)c2cccs2)C1=O (stereo not given) | / | / | -6.5 | -0.3 | -1.5 | / | /
CC(C)(C)c1nn(-c2ccccc2)c2[nH]c(=O)c(C=O)cc12 | -3.2 | 0.2 | 77.6* | 0.1 | -1.6 | 4.9 | 2.3
N#Cc1c(N)[nH]c2ccc(Sc3ccccc3)cc12 | 31.7 | 108.6* | 25.5* | 0.2 | 0.8 | 2.9 | 2.0
C[C@@H]1CN([C@@H](C)COC(=O)C(C)(C)C)C(=O)c2cc(NC(=O)Nc3ccccc3)ccc2O[C@@H](C)CCCCO[C@H]1CN(C)S(=O)(=O)c1ccc(F)cc1 | / | / | 25.0* | / | 5.5 | 15.1 | 4.6
OC(c1ccc(Cl)c(F)c1)c1ncc(-c2ccc(Cl)cc2)[nH]1 (stereo not given) | 28.3 | / | 20.0* | -0.6 | 7.4 | 3.0 | 0.7
CC1CCN(CCCNC(=O)CN2CCN(Cc3ccc(Cl)cc3)C2=O)CC1 | -6.9 | -1.4 | 48.6* | -0.4 | -1.5 | 2.9 | 1.1
OC(c1ccc(Cl)c(Cl)c1)c1ncc(-c2ccccc2C(F)(F)F)[nH]1 (stereo not given) | 28.9 | / | 21.6* | -0.4 | 10.2* | 2.0 | 1.0
Cc1oc(-c2ccccc2)cc1C(=O)Nc1ccc(N(C)C)cc1 | 22.3 | 0.3 | 21.8* | 1.4 | 6.9 | 7.0 | 3.9
O=C(c1ccoc1)N1CCN(c2cc(-c3ccco3)nc3cc(-c4ccco4)nn23)CC1 | / | / | i | / | -364.7 | / | /
COc1ccc(-c2ccc(-c3noc(-c4cccc(OC)c4)n3)c(OC)n2)cc1 | 32.0 | -28.4 | 38.5* | 0.6 | -3.8 | 72.6* | 42.1*
COC(=O)N(C)C[C@H]1OCc2cn(nn2)CCCC(=O)N([C@H](C)CO)C[C@@H]1C | / | / | 4.8 | -0.3 | -0.3 | / | /
CC(=O)Nc1ccc(/C=C/COC(C)=O)cc1C | / | / | -1.5 | / | -0.3 | / | /
SMILES | FAS TE block | NR3A LBD binder | ADAM10 inh | KLK7 zymogen act | ADAM17 inh | ADAM10 confirm | ADAM17 counter
COc1ccc(NC(C)C(=O)Nc2ccc(C(C)(C)C)cc2)cc1Cl (stereo not given) | -20.1 | -1.6 | 27.1* | 0.4 | 7.5 | 7.3 | 1.2
C#CC1(O)CCCC2C3CCC4CC(OC(C)=O)CCC4(C)C3C(=O)CC21C (stereo not given) | 7.0 | 2.0 | 23.9* | -0.3 | 1.9 | 2.2 | 0.1
COC(=O)C1=C(C)N(C)C(=NCc2ccccc2C(F)(F)F)NC1c1ccc(C(F)(F)F)cc1 (stereo not given) | / | / | 2.5 | 0.3 | -2.2 | / | /
CCOC(=O)c1cc(=O)[nH]c2ccccc12 | -4.0 | -0.6 | -77.8 | -0.5 | -33.6 | / | /
O=C(Nc1cccc([N+](=O)[O-])c1)NC1CCCCN(Cc2cccc(Cl)c2)C1=O (stereo not given) | / | / | -2.9 | 0.2 | -0.8 | / | /
CCCCC(=O)N1CCCC(c2nc3c(nnn3Cc3cc(C)ccc3C)c(=O)[nH]2)C1 (stereo not given) | 4.1 | -2.0 | 88.1* | 0.1 | -3.5 | -0.4 | 0.1
CCCCc1c(-c2ccccc2OC)ncn1Cc1ccc(C(C)(C)C)cc1 | / | / | 11.0 | 0.2 | 0.6 | / | /
CCOC(=O)c1c(C)nc2sc3c(=O)n(-c4ccc(C(C)=O)cc4)cnc3c2c1-c1ccc(OC)cc1 | 38.4 | 0.7 | -0.8 | -0.5 | -5.0 | / | /
CCn1c(SCC(=O)Nc2ccc(C(C)C)cc2)nnc1-c1ccc(C(C)(C)C)cc1 | / | / | -2.5 | -0.3 | 2.0 | / | /
O=C(Nc1ccc(OCC(F)(F)C(F)F)c(C(F)(F)F)c1)c1ccccc1 | 35.3 | 26.9* | 23.8* | 0.6 | 7.0 | 2.7 | 0.2
CCC(=O)Nc1nc2ccc(NC(C)=O)cc2s1 | -6.2 | 3.5 | -4.6 | 0.2 | -1.8 | / | /
CC(C)(C)OC(=O)NCc1ccc(CNC(=O)c2nc[nH]c2C(=O)NCc2ccccc2)cc1 | 6.9 | -21.6 | 21.5* | 0.5 | 7.6 | 3.5 | 0.4
CN(C)Cc1c(C(=O)N/N=C/c2cccc(OCc3ccccc3)c2)nnn1-c1nonc1N | -22.5 | 4.9 | -4.9 | 0.0 | -2.8 | / | /
O=C(CCN1CCN(c2ccccc2)CC1)NNC(=S)Nc1ccccc1Cl | -2.6 | 1.2 | 20.7* | 0.3 | 15.0* | 0.8 | 1.0
Cc1ccccc1-n1nc(-c2ccc(N)cc2)cc1N | -5.1 | -3.8 | 41.9* | -2.3 | 5.8 | 3.1 | -0.1
Cc1ccc(N(CC(=O)Nc2ccc3c(c2)OCCO3)S(=O)(=O)c2c(C)n[nH]c2C)cc1 | -4.9 | 4.7 | 20.1* | 0.3 | 6.3 | 0.2 | 0.2
CCOc1ccc(/C=N/OCC(=O)Nc2ccc(OCc3ccccc3)cc2)cc1OC | 20.3 | -2.9 | 3.5 | -0.8 | -0.7 | / | /
COc1ccc(N2CCN(CCNS(=O)(=O)c3ccc(C)cc3)CC2)cc1 | -0.2 | -0.3 | 86.0* | 0.1 | 2.9 | 1.5 | 1.6
